# Assay outcomes as filed in PubChem.
# TPT1 inh: Candida albicans TPT1 enzyme inhibitors, primary screen, biochemical, fluorescence polarization. recombinant caTPT1, FP RNA substrate dephosphorylation. inhibition, % at 5 µM. 300,000 tested, 0.81% active. AID 1962, 2009;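 active means inhibition above the mean of all tested compounds plus 3 SD, set per screening campaign, cut at about 24% in these data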;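 further: plate controls were DMSO alone for no effect and ferristatin control at 100 nM for full effect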
# IDE cell activ: human IDE activators in live cells, primary screen, fluorescence polarization, HEK cells, FAbeta-B substrate. FAbeta-B cleavage; 0% vehicle, 100% cell-free pure enzyme wells. 340,000 tested, 0.073% active. Insulin-degrading enzyme (Homo sapiens), P14735. activation, % at 5.96 µM;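 active means activation above the mean of all tested compounds plus 3 SD, set per screening campaign, cut at about 17% in these data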
# Target sequence (P14735 whole entry, looked up): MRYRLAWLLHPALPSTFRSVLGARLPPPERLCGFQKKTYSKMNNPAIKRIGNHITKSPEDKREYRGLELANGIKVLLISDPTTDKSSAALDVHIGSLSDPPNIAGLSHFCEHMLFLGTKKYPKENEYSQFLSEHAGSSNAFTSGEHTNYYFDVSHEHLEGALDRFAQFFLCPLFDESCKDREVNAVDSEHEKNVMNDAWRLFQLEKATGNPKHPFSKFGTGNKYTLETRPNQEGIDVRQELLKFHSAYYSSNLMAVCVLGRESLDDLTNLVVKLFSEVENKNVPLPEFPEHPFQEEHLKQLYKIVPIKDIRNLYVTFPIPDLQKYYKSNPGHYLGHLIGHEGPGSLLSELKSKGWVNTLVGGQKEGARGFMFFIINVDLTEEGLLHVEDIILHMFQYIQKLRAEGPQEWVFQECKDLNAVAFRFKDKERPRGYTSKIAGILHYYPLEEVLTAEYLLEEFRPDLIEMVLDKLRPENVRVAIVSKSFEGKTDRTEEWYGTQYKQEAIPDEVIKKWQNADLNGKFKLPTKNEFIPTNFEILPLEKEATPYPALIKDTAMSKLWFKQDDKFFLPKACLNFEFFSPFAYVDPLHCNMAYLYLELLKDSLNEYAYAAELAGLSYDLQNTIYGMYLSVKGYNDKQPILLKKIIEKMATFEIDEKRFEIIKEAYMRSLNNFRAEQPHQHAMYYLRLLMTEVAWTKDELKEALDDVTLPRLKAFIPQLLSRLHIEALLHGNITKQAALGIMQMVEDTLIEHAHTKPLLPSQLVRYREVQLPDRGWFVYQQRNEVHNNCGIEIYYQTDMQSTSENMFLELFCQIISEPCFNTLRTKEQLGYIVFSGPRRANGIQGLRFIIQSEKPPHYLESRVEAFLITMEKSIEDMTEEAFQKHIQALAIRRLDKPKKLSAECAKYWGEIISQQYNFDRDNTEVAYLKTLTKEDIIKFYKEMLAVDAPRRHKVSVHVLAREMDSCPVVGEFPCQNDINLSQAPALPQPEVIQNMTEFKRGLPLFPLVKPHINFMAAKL
# Calb FLC: C. albicans growth inhibition with fluconazole, primary screen, CaCi-2 strain, Alamar Blue fluorescence; 300,000 tested, 0.57% active; C. albicans CaCi-2 (fluconazole-resistant clinical isolate) + fluconazole, 48 h; growth inhibition, % (no concentration beside the values);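 active means growth inhibition above about 58% in most replicates, limit read from the data, passing the limit was not always enough; inconclusive means exactly half the replicates above a set limit; inactive means most replicates below a set limit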;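 further: all wells also contain fluconazole at 8 µg/ml as a sub-toxic cotreatment; 0% = median of DMSO wells and 100% = median of geldanamycin control wells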
# IDE inh: human IDE inhibitors in live cells, primary screen, fluorescence polarization, HEK cells, FAbetaB substrate | Insulin-degrading enzyme (Homo sapiens), P14735 | FAbetaB cleavage | inhibition, % at 5.59 µM | 320,000 tested, 0.41% active;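 active means percent inhibition above the average of all tested compounds plus 3 SD, set per screening campaign, cut at about 16% in these data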;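 further: IDE supplied by intact live HEK cells; FP after avidin binding of uncleaved biotin substrate so inhibition keeps polarization high; 0% = DMSO wells and 100% = 60 µM reference IDE inhibitor Ii1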
# Rin1 Abl inh: inhibitors of Rin1-Abl protein binding, primary screen, biochemical, TR-FRET; inhibition, % at 7.35 µM; 360,000 tested, 0.4% active; in the data active means inhibition above about 5%, passing the limit was not always enough
# Rpn11 inh: Rpn11 (PSMD14) deubiquitinase inhibitors, primary screen, biochemical, fluorescence polarization, uHTS; 26S proteasome non-ATPase regulatory subunit 14 (Homo sapiens), O00487; human 26S proteasome, Ub4-pepOG fluorescence polarization; 20S core pre-blocked with epoxomicin; inhibition, % at 20 µM; 360,000 tested, 0.59% active; AID 588493, 2011;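 active means inhibition at 20 µM, scaled to each plate's controls, above about 33%, limit read from the data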
# IDE inh confirm: human IDE inhibitors in live cells, confirmation, fluorescence polarization, HEK cells, FAbetaB substrate; shares compounds with IDE inh; FAbetaB cleavage; inhibition, % at 5.59 µM; 1,200 tested, 51% active;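 active means mean inhibition across triplicate wells above the cutoff set by the earlier primary insulin-degrading enzyme screen, cut at about 16% in these data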;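 further: 0% = DMSO wells and 100% = 60 µM reference IDE inhibitor Ii1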
# HEK293 tox: cytotoxicity in HEK cells, cytotoxicity control for IDE inhibitor project, cell-based, luminescence | HEK293 cytotoxicity, ATP luminescence | shares compounds with IDE inh | inhibition, % at 5.59 µM | AID 449730, 2010 | 1,200 tested, 28% active; in the data active means inhibition above about 22%;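 further: 0% = vehicle wells and 100% = reference cytotoxic drug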
# * marks the source's active call; other numbers are inactive results; ? = inconclusive; . = no result given. Compounds with a hit are over-represented: about 2.3% of the library has one in this group of screens.
SMILES,TPT1 inh,IDE cell activ,Calb FLC,IDE inh,Rin1 Abl inh,Rpn11 inh,IDE inh confirm,HEK293 tox
CCOc1cc(Br)cc(/C=C2\SC(=Nc3ccccc3)NC2=O)c1O,3,-24,-14,22*,-1,10,27*,12
COc1cccc(CNC(=O)CSc2nnc3c(n2)[nH]c2ccc(F)cc23)c1,-1,-3,5,-1,1,-2,.,.
CSc1ccc(C2C(C#N)=C(N)Oc3c2ccc(=O)c2c(C)oc(C)c32)cc1 (stereo not drawn),40*,-31,13,30*,2,.,109*,25*
COc1ccccc1NC(=O)CSc1nnc(Cc2cc(=O)[nH]c(=O)[nH]2)n1-c1ccccc1,-3,-7,-12,19*,4,-9,3,3
Cc1nc(C)c(-c2csc(Nc3ccc(S(N)(=O)=O)cc3)n2)s1,.,-9,-3,.,-2,-1,.,.
CCCCCCCCC(=O)NNC(=O)c1c(O)c2ccccc2n(CCC)c1=O,-3,-5,-3,-2,-3,-8,.,.
COc1ccccc1NC(=O)c1ccc(NC(=O)COC(=O)C2CCCO2)cc1 (stereo not drawn),.,2,.,.,-2,2,.,.
COc1cc(/C=C2\C(=O)NN(c3ccc(C)cc3)C2=O)cc([N+](=O)[O-])c1O,-4,-3,-36,1,-1,3,.,.
CCOC(=O)C1(C)CCN1C(=O)c1ccccc1C(F)(F)F (stereo not drawn),.,.,.,.,4,1,.,.
O=C(O)c1cccc(Nc2ccnc(Nc3cccc(C(=O)O)c3)n2)c1,-3,5,7,-1,-3,14,.,.
COc1ccc(-c2nc(C)c(C(C)=O)n2O)cc1[N+](=O)[O-],-1,4,52,5,4,-4,.,.
COc1ccccc1N1CCN(C(=O)c2cc(N3C(=O)C4C5CCC(C5)C4C3=O)ccc2Cl)CC1 (stereo not drawn),2,-16,16,31*,1,-3,21*,11
O=C(Nc1cccc(C(F)(F)F)c1)C1Cc2c(-c3ccccc3Oc3ccccc3)ccnc2O1 (stereo not drawn),.,.,.,.,-1,0,.,.
CC(CCC(=O)O)C1CCC2C3CCC4C[C@H](O)CCC4(C)C3CC(=O)C12C (stereo partly drawn),-1,-2,-17,2,-2,-16,.,.
CC1CCN(c2ccc3c(c2)S(=O)(=O)c2cccc(C(=O)NC[C@@H]4CCCO4)c2C3=O)CC1,.,-8,.,22*,-7,.,21*,26*
O=C(Nc1ccc(OC(F)(F)F)cc1)N1CCN(c2ccnc3cc(Cl)ccc23)CC1,-3,-32,35,36*,-2,3,12,35*
COc1ccccc1CCNC(=O)C(=O)NCCC1CCCCN1S(=O)(=O)c1ccccc1 (stereo not drawn),0,-12,14,16*,6,4,2,21
CC1CCCN(C(=O)COC(=O)Cc2c(F)cccc2Cl)C1 (stereo not drawn),-6,-1,-5,-1,2,2,.,.
COC(=O)c1sccc1NC(=O)c1ccc(C)cc1,2,7,42,-3,-2,5,.,.
O=C(O)CC12CC3CC(C1)CC(n1ncc(NCc4ccccc4Cl)c(Cl)c1=O)(C3)C2,2,-36,1,39*,-3,5,20*,9
CC(C)(C)NC(=O)CSc1nc(-c2ccc(F)cc2)cs1,2,5,-16,16*,4,5,2,14
COc1ccc(CNC(=O)N2CCN(c3cccc(C)c3C)CC2)cc1OC,-3,-1,6,17*,5,10,6,13
N#C/C(=C\c1ccccn1)c1nc2ccccc2s1,23,-60,6,28*,-1,17,46*,17
CCOc1cc(-c2nc3n(c(=O)c2C#N)CCS3)ccc1O,4,-31,8,25*,1,-3,41*,15
Cc1ccccc1-n1c(SCc2c(C)noc2C)nnc1-c1cccnc1,-49,-19,3,10,3,-124,.,.
SMILES,TPT1 inh,IDE cell activ,Calb FLC,IDE inh,Rin1 Abl inh,Rpn11 inh,IDE inh confirm,HEK293 tox
COc1ccc(NS(=O)(=O)c2cccc(C(=O)OCC(=O)NC3CC3)c2)cc1,.,-1,-10,.,-1,-7,.,.
O=C1C2C3C=CC(CC3)C2C(=O)N1c1ccc(Cl)cc1Cl (stereo not drawn),1,4,0,-1,3,0,.,.
COc1cccc(C(=O)Nc2nc(-c3ccncc3)cs2)c1,0,-12,-19,26*,-2,-13,12,11
O=C(CCN1C(=O)/C(=C/c2ccc3c(c2)OCO3)SC1=S)Nc1ccc(C(=O)O)cc1,9,4,-10,-4,3,14,.,.
S=c1nccc(-c2ccc3c(c2)CCO3)[nH]1,-1,-23,1,30*,-2,16,6,14
O=S(=O)(c1cccc(Br)c1)N1CCN(c2ccnc3cc(Cl)ccc23)CC1,-1,-19,3,14,-2,-12,.,.
CCOc1ccc(/C=C2\SC(=S)N(C(C(=O)O)c3ccccc3)C2=O)cc1OC (stereo not drawn),11,-4,9,8,2,21,.,.
COc1cc(C(=O)OCC(=O)Nc2ccc3c(c2)OC(F)(F)O3)ccc1OCc1c(C)noc1C,0,1,9,17*,-1,-3,3,7
CCCc1cnc(Nc2nc(C(N)Cc3ccc(C(F)(F)F)cc3)cs2)nc1 (stereo not drawn),.,.,.,.,2,0,.,.
N#CC1=C(N)Oc2cc(O)ccc2C1c1ccncc1 (stereo not drawn),20,-16,-2,131*,-2,-5,11,11
CS(=O)(=O)c1ccc(C(=O)NCC2(N3CCCCC3)CCCCC2)cc1,-3,0,-9,16*,-2,1,6,10
CCOC(=O)c1ccc(N(CC(=O)NC2CCCCC2)C(=O)CNC(=O)c2ccco2)cc1,-7,5,-2,11,3,-1,.,.
COc1ccccc1NC(=O)N1CCN(c2ccc3nnc(-c4ccc(F)cc4)n3n2)CC1,-2,-5,-4,17*,-4,6,8,9
C/C=C(\C)C(=O)OC(C)(C)[C@H]1Cc2cc3ccc(=O)oc3cc2O1,0,-4,5,-2,-2,13,.,.
Cn1cnnc1SCC(=O)N1N=C2/C(=C/c3ccco3)CCCC2C1c1ccco1 (stereo not drawn),-1,-24,-2,17*,-5,8,9,13
COC(=O)C(N)Cc1ccc(O)c(O)c1 (stereo not drawn),-6,7,12,5,1,-6,.,.
